The text below walks through data of the supplement of paper PMC8540655.

The test system of this assay is Aedes aegypti larvae. The assay can be described thus: larval motility relative to same well at 0 h (fraction); higher = more motile (less active compound), active = 0.4 or less. Particulars: 10 µM. The gist of the method: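 Relative motility is the score of a well divided by its own score at the first recording. Movies were made with INVAPP at 0, 2 and 24 h, each having 200 frames at 100 ms intervals. Larvae of Aedes aegypti, from 18–24 h hatches in pond salt solution with yeast at 25 °C, sat at about 10 per well (100 µL) in 96-well plates with compounds at 10 µM and 1% v/v DMSO. Solvent and larvicide control wells were included on every plate, and values are medians of three independent larval batches.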

Values without a mark were called inactive.

For `CC(C)(C)c1cc(C(=O)/C(C#N)=N/Nc2cccc(Cl)c2)no1`, the larval motility was 1.14 (2 h) and 1.21 (24 h).
On the same counts, the results for `Cc1c(CN(C)C(=O)/C=C/c2cnc3c(c2)C(C)(C)C(=O)N3)oc2ccccc12` are 1.24 and 1.15.
On the same counts, the results for `CC#C[C@]1(O)CC[C@H]2[C@@H]3CCC4=CC(=O)CCC4=C3[C@@H](c3ccc(N(C)C)cc3)C[C@@]21C` are 0.693 and 0.826.
On the same counts, the results for `OCCC#Cc1nc(-c2ccc(F)cc2)c(-c2ccncc2)n1CCCc1ccccc1` are 0.457 and 0.301 (active).
For `CCCCc1ccc(-c2cc(C(=O)O)cc(-c3ccc(Cl)cc3)n2)cc1`, the larval motility by setting is: (2 h) 0.642; (24 h) 0.563.
Take `Cc1ccc(N2CCC(CCOc3ccc(S(C)(=O)=O)cc3)CC2)nn1`: the larval motility is 0.943 (2 h) and 0.683 (24 h).
On the same counts, the results for `O=P(O)(O)C(CCCc1cccc(Oc2ccccc2)c1)S(=O)(=O)O` (centres undefined) are 0.663 and 0.88.
On the same counts, the results for `CCNC(=O)Nc1cc(-c2ccccc2)c(-c2cncc(C(=O)O)c2)cn1` are 0.236 (active) and 0.433.
On the same counts, the results for `O=S(=O)(Nc1ccccc1)c1ccc(NC(=S)Nc2ccccc2)cc1` are 0.779 and 0.792.
In the case of `C=C[C@]1(C)C[C@@H](OC(=O)CS[C@@H]2C[C@H]3CC[C@@H](C2)N3C)[C@]2(C)[C@H](C)CC[C@]3(CCC(=O)[C@H]32)[C@@H](C)[C@@H]1O`, the larval motility was 0.606 (2 h) and 0.545 (24 h).
The corresponding values for `O=S(=O)(NCB(O)O)c1cc2c(Cl)ccc(Cl)c2s1` are 0.568 and 0.742.
With `Fc1ccc2c(/C=C/c3cccnc3)c[nH]c2c1`, the larval motility is 1.04 (2 h) and 0.678 (24 h).
For `Oc1cccc(C(Nc2nccs2)c2ccc3cccnc3c2O)c1` (centres undefined), the larval motility was 1.09 (2 h) and 0.912 (24 h).
As for `COc1ccc(CNC(=O)C2CCN([C@H](C)c3cccc4ccccc34)CC2)cc1`, the larval motility was 0.771 (2 h) and 0.922 (24 h).
On the same counts, the results for `COc1ccccc1NC(=O)c1ccccc1Sc1ccc([N+](=O)[O-])cc1` are 0.911 and 0.861.
On the same counts, the results for `CCOc1ccc(/C=N/NC(=O)C2CC2c2ccc(C(C)(C)C)cc2)cc1OCC` (centres undefined) are 1.29 and 1.4.
Regarding `CSC[C@H]1CN(Cc2c[nH]c3c(N)ncnc23)C[C@@H]1O`, the larval motility by setting is: (2 h) 1.02; (24 h) 0.589.
The corresponding values for `O=C(O)CSc1cc(NS(=O)(=O)c2cccc3cccnc23)c2ccccc2c1O` are 0.969 and 0.675.
The corresponding values for `Cc1nc(N(C)C(=O)Cc2ccc(-c3ccccn3)cc2)sc1S(N)(=O)=O` are 1.62 and 1.81.
On the same counts, the results for `CCC(C)n1ncn(-c2ccc(N3CCN(c4ccc(OCC5COC(Cn6cncn6)(c6ccc(Cl)cc6Cl)O5)cc4)CC3)cc2)c1=O` (centres undefined) are 0.656 and 0.571.
As to `CC(=O)N[C@H](C)C(=O)N[C@H](Cc1ccccc1)C(=O)O`, the larval motility is 0.496 (2 h) and 0.597 (24 h).
On the same counts, the results for `CC(C)n1cnc2c(NCc3ccccc3)nc(NCc3ccccc3)nc21` are 1.3 and 1.42.
On to `COc1c(NC(=O)[C@H]2CC[C@@H](COc3ccc([N+](=O)[O-])cc3)CC2)c(F)cc2c(=O)c(C(=O)O)cn(C3CC3)c12`, for which the larval motility was 1.02 (2 h) and 0.873 (24 h).
On the same counts, the results for `CN1CCN(Cc2ccc(-c3cnc4[nH]cc(-c5ccc6[nH]ccc6c5)c4c3)cc2)CC1` are 0.696 and 0.967.
The corresponding values for `O=C(NC1CCCc2c1[nH]c1ccc(Cl)cc21)c1ccccn1` (centres undefined) are 1.38 and 1.01.
As to `Cc1ccc(S(=O)(=O)Nc2cccc3cccnc23)cc1`, the larval motility (2 h) was 1.02 and the larval motility (24 h) was 0.566.
Consider `N[C@@H]1CN(c2c(F)cc3c(=O)c(C(=O)O)cn([C@@H]4C[C@@H]4F)c3c2Cl)CC12CC2`, for which the larval motility is 0.745 (2 h) and 1.11 (24 h).
The corresponding values for `FC(F)(F)Oc1ccc(Nc2ccc3cccc(Cl)c3n2)cc1` are 0.563 and 0.29 (active).
The corresponding values for `Nc1cccc(-c2nc(N)nc(NC3Cc4ccccc4C3)n2)c1` are 1.08 and 0.803.
For `CC(C)C(=O)N[C@H]1[C@H]([C@H](O)[C@H](O)CO)OC(C(=O)O)=C[C@@H]1N=[N+]=[N-]`, the larval motility is, setting by setting: (2 h) 1.64; (24 h) 1.56.
On the same counts, the results for `CCC(CC)[C@H](NC(C)=O)[C@@H]1[C@H](O)[C@@H](C(=O)O)C[C@H]1NC(=N)N` are 0.729 and 1.91.
The corresponding values for `CCCCCCCCC(CP(=O)(O)C(C)N)C(=O)O` (centres undefined) are 0.654 and 1.09.
Turning to `CCOC(=O)/C=C/[C@H](C[C@@H]1CCNC1=O)NC(=O)[C@H](CC)n1cccc(NC(=O)c2cc(C)on2)c1=O`, the larval motility is 1.27 (2 h) and 0.871 (24 h).
On the same counts, the results for `CCNC(=O)Nc1cc2c(-c3ccnc(C)c3)ccc(CNC(=O)OC)c2cn1` are 0.695 and 0.931.
The corresponding values for `Cc1c(N)cccc1Cn1ccc(OCCc2cccs2)cc1=O` are 0.953 and 0.875.
For the compound `C(=C\c1nc2ccccc2[nH]1)/c1ccc2c(c1)OCO2`, the larval motility by setting is: (2 h) 0.765; (24 h) 1.01.
The corresponding values for `CC[C@@]1(O)C(=O)OCc2c1cc1n(c2=O)Cc2cc3c([N+](=O)[O-])cccc3nc2-1` are 0.324 (active) and 0.433.
Turning to `OCCCCn1cnc2c(O)nc(NCc3ccc(Cl)c(Cl)c3)nc21`, the larval motility runs as follows: (2 h) 0.982; (24 h) 0.79.
The corresponding values for `Cc1cc(NS(=O)(=O)c2ccc(-c3ccc(F)cc3F)cc2)no1` are 0.769 and 0.77.
On the same counts, the results for `O=c1cc(OCc2ccccc2)ccn1Cc1ccccc1` are 1.27 and 1.69.
Take `O=c1cc(NCCCN[C@@H]2CCOc3c(Br)cc(Br)cc32)[nH]c2ccsc12`: the larval motility runs as follows: (2 h) 0.659; (24 h) 1.28.
On the same counts, the results for `C[C@H](NC(CC(=O)c1ccccc1C(F)(F)F)C(=O)O)c1ccccc1` (some centres undefined) are 0.873 and 0.674.
The corresponding values for `Oc1c(C(Nc2ccccn2)c2ccccc2)ccc2cccnc12` (centres undefined) are 0.721 and 1.07.
The corresponding values for `CC1CCc2c(N3CCC(O)CC3)c(F)cc3c(=O)c(C(=O)O)cn1c23` (centres undefined) are 1.3 and 0.744.
As to `COc1ccc(COc2cc3oc(=O)c4cc(C(C)O)ccc4c3cc2OC)cc1` (centres undefined), the larval motility is 1.02 (2 h) and 1.2 (24 h).
On the same counts, the results for `O=c1oc2ccc(Br)cc2cc1CSc1ncc[nH]1` are 0.806 and 0.972.
The corresponding values for `NNC(=O)c1ccncc1` are 0.924 and 0.744.
The corresponding values for `CNc1nc(=O)[nH]cc1F` are 0.634 and 0.909.
Consider `Cc1cc(CCCOc2c(C)cc(-c3noc(C(F)(F)F)n3)cc2C)on1`, for which the larval motility (2 h) was 1.46 and the larval motility (24 h) was 0.903.
Take `O=C(NNC(=S)Nc1ccc(Cl)cc1)c1ccncc1`: the larval motility is 0.695 (2 h) and 0.45 (24 h).
The corresponding values for `CN(C)c1[nH]c(=O)ncc1F` are 1.24 and 1.3.
The corresponding values for `Nc1nc(O)c(Br)c(-c2ccccc2)n1` are 0.633 and 0.648.
On the same counts, the results for `CCc1cc(Cc2cnc(N)nc2N)cc2c1N(C)CCC2C` (centres undefined) are 0.948 and 0.898.
In the case of `NC(=O)c1cnc2ccc(S(=O)(=O)c3ccccc3)cc2c1Nc1ccc(O)cc1`, the larval motility is, setting by setting: (2 h) 1.25; (24 h) 1.01.
The corresponding values for `NC(=O)c1cnccn1` are 0.745 and 1.
On the same counts, the results for `CC(C)c1ccc(COc2cccc(-c3cc(S(C)=O)c(C#N)c(=O)[nH]3)c2)cc1` (centres undefined) are 0.682 and 0.447.
On the same counts, the results for `O=C(O)CCNC(=O)c1ccccc1` are 0.977 and 1.03.
For `O=S(=O)(NCB(O)O)c1ccc(-c2nnn[nH]2)cc1C(F)(F)F`, the larval motility is 0.999 (2 h) and 1.46 (24 h).
The corresponding values for `C[C@@H]1O[C@@H]1P(=O)(O)O` are 0.617 and 0.856.
On the same counts, the results for `Nc1cc(N)c2nc(-c3ccccc3)c(Nc3ccc(F)cc3)nc2c1` are 0.877 and 0.892.
The corresponding values for `CCC[C@@H]1C[C@@H](C(=O)N[C@@H]([C@H]2O[C@H](SC)[C@H](O)[C@@H](O)[C@H]2O)[C@H](C)Cl)N(C)C1` are 0.804 and 0.885.
On to `CC[C@H]1OC(=O)[C@H](C)[C@@H](O[C@H]2C[C@@](C)(OC)[C@@H](O)[C@H](C)O2)[C@H](C)[C@@H](O[C@@H]2O[C@H](C)C[C@H](N(C)C)[C@H]2O)[C@](C)(O)C[C@@H](C)C(=O)[C@H](C)[C@@H](O)[C@]1(C)O`, for which the larval motility is 1.03 (2 h) and 0.824 (24 h).
The corresponding values for `O=C(NCc1ccc2c3c(cccc13)C(=O)N2)c1cccs1` are 0.944 and 0.861.
The corresponding values for `N#Cc1c(F)c(Cl)c(NCc2ccccc2)c(C#N)c1F` are 0.585 and 0.978.
On the same counts, the results for `Nc1nc2c(Cc3cccnc3)c[nH]c2c(=O)[nH]1` are 0.722 and 0.771.
As to `CCOCc1nc2c(N)nc3ccccc3c2n1CC(C)(C)O`, the larval motility is 1.09 (2 h) and 0.906 (24 h).
The corresponding values for `Cc1ccc(Oc2ccccc2-c2csc(NC3=NCCCN3)n2)c(C)c1` are 0.774 and 0.786.
